According to PMC7862700, “An all-to-all approach to the identification of sequence-specific readers for epigenetic DNA modifications on cytosine”:

Key:
Assay in all cases: DAPPL (digital affinity profiling via proximity ligation, sequencing); 10 mM Tris-HCl pH 7.5, 50 mM NaCl, 1 mM DTT, 4% glycerol, room temperature, 30 min; GST-TFs on glutathione beads, 16-mer random dsDNA library, 0.1% formaldehyde crosslink after washing; high values mean tight binding
Conditions in all cases: protein: recombinant; tags: N-terminal GST; dsDNA, one strand shown
FLI1 = target: T1, FLI1 (Homo sapiens, UniProt Q01543 1-452)
T1 sequence: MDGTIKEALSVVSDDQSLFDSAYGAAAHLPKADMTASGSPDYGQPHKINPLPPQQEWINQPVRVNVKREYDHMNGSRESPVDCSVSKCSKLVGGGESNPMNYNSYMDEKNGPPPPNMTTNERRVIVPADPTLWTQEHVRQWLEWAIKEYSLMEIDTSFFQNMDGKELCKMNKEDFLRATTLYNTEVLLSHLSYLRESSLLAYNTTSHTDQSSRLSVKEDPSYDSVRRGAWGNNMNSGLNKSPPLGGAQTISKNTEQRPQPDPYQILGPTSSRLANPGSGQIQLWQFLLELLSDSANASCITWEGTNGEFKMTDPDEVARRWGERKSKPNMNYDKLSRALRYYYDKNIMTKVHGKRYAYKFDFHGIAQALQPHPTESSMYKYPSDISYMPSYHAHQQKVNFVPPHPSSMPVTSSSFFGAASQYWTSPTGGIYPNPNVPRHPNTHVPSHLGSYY
Outline: (§1)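 Human transcription factors carrying a GST fusion were produced in yeast, bound to glutathione beads, tagged with DNA barcodes and pooled together with a tag-only sample. Each pool was held with 200 nmole of a random double-stranded 16-mer DNA library in Tris/NaCl/DTT/glycerol buffer for 30 min at room temperature, then washed, crosslinked in 0.1% formaldehyde, proximity-ligated with BsaI/T4 ligase (1 h, 37 °C), PCR-amplified and sequenced on an Illumina NextSeq500. Binding signal is the read frequency of each hexamer for a given factor divided by its frequency in the tag-only sample.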

ELK1 = target: T2, ELK1 (Homo sapiens, UniProt P19419 1-428)
T2 sequence: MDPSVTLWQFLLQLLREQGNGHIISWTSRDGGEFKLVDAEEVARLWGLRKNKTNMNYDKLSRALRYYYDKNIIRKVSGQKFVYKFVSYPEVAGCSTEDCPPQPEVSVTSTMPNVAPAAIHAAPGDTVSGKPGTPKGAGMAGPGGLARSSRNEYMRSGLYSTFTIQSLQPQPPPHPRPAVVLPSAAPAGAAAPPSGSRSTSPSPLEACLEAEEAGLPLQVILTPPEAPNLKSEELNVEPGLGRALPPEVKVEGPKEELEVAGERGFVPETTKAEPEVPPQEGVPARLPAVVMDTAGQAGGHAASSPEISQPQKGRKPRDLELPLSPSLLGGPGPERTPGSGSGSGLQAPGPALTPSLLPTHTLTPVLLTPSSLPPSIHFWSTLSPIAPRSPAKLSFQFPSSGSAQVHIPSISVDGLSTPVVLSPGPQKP
Outline: as §1

GABPA = target: T3, GABPA (Homo sapiens, UniProt Q06546 1-454)
T3 sequence: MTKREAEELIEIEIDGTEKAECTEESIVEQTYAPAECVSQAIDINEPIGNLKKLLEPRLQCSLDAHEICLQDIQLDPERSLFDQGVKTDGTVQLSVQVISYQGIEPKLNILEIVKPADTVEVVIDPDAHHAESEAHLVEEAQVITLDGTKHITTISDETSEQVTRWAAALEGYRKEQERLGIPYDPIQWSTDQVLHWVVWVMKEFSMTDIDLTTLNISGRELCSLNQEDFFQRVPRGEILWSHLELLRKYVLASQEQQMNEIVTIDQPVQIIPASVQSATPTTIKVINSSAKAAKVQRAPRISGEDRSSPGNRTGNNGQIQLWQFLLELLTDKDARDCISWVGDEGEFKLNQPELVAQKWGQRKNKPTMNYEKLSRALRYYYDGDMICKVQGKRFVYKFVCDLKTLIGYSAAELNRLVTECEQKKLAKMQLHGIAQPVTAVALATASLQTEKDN
Outline: as §1

ERG = target: T4, ERG (Homo sapiens, UniProt P11308 1-479)
T4 sequence: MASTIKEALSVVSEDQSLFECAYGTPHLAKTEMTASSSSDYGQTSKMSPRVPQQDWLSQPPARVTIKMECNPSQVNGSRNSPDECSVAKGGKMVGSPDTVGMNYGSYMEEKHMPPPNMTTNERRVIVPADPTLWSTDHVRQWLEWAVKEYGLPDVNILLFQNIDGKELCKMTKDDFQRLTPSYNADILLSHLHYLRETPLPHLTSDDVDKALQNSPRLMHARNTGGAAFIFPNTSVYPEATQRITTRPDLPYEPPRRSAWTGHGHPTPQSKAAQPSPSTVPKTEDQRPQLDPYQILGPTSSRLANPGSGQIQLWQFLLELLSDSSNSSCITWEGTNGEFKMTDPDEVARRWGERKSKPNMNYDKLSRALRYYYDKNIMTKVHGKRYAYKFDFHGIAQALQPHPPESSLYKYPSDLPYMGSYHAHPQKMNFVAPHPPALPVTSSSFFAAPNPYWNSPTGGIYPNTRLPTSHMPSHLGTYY
Outline: as §1

ELF1 = ELF1 (Homo sapiens, UniProt P32519 1-619)
Outline: as §1

EHF = target: T5, EHF (Homo sapiens, UniProt Q9NZC4 1-300)
T5 sequence: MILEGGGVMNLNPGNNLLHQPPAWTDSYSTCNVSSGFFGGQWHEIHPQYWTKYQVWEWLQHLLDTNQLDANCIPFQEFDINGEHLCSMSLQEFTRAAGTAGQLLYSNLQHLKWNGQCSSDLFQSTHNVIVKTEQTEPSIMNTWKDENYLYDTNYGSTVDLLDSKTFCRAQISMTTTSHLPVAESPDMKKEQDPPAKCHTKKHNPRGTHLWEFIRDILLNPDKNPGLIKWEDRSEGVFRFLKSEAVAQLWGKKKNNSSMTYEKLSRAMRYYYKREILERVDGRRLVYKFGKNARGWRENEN
Outline: as §1

SPI1 = SPI1 (Homo sapiens, UniProt P17947 1-270)
Outline: as §1

SPIB = SPIB (Homo sapiens, UniProt Q01892 1-262)
Outline: as §1

ELK3 = target: T6, ELK3 (Homo sapiens, UniProt P41970 1-407)
T6 sequence: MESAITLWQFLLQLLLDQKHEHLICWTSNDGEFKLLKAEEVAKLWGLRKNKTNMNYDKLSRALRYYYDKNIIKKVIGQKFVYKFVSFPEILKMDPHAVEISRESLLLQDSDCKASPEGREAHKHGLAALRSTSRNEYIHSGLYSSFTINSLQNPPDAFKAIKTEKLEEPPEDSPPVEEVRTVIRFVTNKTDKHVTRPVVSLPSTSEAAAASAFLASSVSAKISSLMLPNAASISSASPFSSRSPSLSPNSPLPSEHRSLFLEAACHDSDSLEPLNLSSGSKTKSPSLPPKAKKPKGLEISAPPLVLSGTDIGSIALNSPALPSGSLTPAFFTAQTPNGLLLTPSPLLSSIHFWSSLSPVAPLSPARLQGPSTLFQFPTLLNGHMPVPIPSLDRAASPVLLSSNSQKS
Outline: as §1

Chain of ELF1 (P32519 whole entry): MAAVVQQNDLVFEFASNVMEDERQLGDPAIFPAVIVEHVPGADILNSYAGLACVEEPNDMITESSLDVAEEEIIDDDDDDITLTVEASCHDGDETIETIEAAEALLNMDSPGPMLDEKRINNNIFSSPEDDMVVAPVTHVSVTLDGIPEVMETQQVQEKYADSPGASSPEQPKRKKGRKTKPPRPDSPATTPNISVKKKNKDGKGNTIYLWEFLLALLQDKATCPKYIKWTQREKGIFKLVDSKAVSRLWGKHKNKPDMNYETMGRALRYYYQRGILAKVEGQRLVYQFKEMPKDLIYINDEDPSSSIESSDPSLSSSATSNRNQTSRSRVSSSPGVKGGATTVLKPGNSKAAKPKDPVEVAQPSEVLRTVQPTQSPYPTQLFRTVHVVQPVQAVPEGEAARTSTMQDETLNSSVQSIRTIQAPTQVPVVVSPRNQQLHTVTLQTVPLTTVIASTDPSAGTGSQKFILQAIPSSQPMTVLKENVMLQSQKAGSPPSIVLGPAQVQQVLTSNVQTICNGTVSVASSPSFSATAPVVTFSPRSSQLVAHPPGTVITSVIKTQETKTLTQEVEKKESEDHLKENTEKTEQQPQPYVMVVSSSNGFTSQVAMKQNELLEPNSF
Chain of SPIB (Q01892 whole entry): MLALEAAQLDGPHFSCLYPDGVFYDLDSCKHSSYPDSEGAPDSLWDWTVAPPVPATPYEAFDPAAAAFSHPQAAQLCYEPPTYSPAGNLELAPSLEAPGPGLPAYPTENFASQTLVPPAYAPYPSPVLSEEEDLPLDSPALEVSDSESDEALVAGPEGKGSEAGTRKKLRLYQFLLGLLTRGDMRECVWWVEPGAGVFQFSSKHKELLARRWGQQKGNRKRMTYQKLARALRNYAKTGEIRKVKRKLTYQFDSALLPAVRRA

Sequence	binding signal (FLI1)	binding signal (ELK1)	binding signal (GABPA)	binding signal (ERG)	binding signal (ELF1)	binding signal (EHF)	binding signal (SPI1)	binding signal (SPIB)	binding signal (ELK3)
TATTAC	1.24 fold enrichment (6-mer frequency, TF over GST control)	1.2 fold enrichment (6-mer frequency, TF over GST control)	1.09 fold enrichment (6-mer frequency, TF over GST control)	1.16 fold enrichment (6-mer frequency, TF over GST control)	1.19 fold enrichment (6-mer frequency, TF over GST control)	1.19 fold enrichment (6-mer frequency, TF over GST control)	1.12 fold enrichment (6-mer frequency, TF over GST control)	1.21 fold enrichment (6-mer frequency, TF over GST control)	1.16 fold enrichment (6-mer frequency, TF over GST control)
TATAAT	1.14 fold enrichment (6-mer frequency, TF over GST control)	1.24 fold enrichment (6-mer frequency, TF over GST control)	1.12 fold enrichment (6-mer frequency, TF over GST control)	1.07 fold enrichment (6-mer frequency, TF over GST control)	1.18 fold enrichment (6-mer frequency, TF over GST control)	1.18 fold enrichment (6-mer frequency, TF over GST control)	1.15 fold enrichment (6-mer frequency, TF over GST control)	1.15 fold enrichment (6-mer frequency, TF over GST control)	1.22 fold enrichment (6-mer frequency, TF over GST control)
CTTAAT	1.37 fold enrichment (6-mer frequency, TF over GST control)	1.2 fold enrichment (6-mer frequency, TF over GST control)	1.34 fold enrichment (6-mer frequency, TF over GST control)	1.13 fold enrichment (6-mer frequency, TF over GST control)	1.26 fold enrichment (6-mer frequency, TF over GST control)	1.24 fold enrichment (6-mer frequency, TF over GST control)	1.31 fold enrichment (6-mer frequency, TF over GST control)	1.3 fold enrichment (6-mer frequency, TF over GST control)	1.47 fold enrichment (6-mer frequency, TF over GST control)
CATATT	1.22 fold enrichment (6-mer frequency, TF over GST control)	1.17 fold enrichment (6-mer frequency, TF over GST control)	1.27 fold enrichment (6-mer frequency, TF over GST control)	1.26 fold enrichment (6-mer frequency, TF over GST control)	1.24 fold enrichment (6-mer frequency, TF over GST control)	1.17 fold enrichment (6-mer frequency, TF over GST control)	1.27 fold enrichment (6-mer frequency, TF over GST control)	1.28 fold enrichment (6-mer frequency, TF over GST control)	1.17 fold enrichment (6-mer frequency, TF over GST control)
TCTTAT	1.41 fold enrichment (6-mer frequency, TF over GST control)	1.33 fold enrichment (6-mer frequency, TF over GST control)	1.25 fold enrichment (6-mer frequency, TF over GST control)	1.27 fold enrichment (6-mer frequency, TF over GST control)	1.28 fold enrichment (6-mer frequency, TF over GST control)	1.16 fold enrichment (6-mer frequency, TF over GST control)	1.28 fold enrichment (6-mer frequency, TF over GST control)	1.22 fold enrichment (6-mer frequency, TF over GST control)	1.31 fold enrichment (6-mer frequency, TF over GST control)
GTATTA	1.17 fold enrichment (6-mer frequency, TF over GST control)	1.2 fold enrichment (6-mer frequency, TF over GST control)	1.07 fold enrichment (6-mer frequency, TF over GST control)	1.12 fold enrichment (6-mer frequency, TF over GST control)	1.11 fold enrichment (6-mer frequency, TF over GST control)	1.03 fold enrichment (6-mer frequency, TF over GST control)	1.04 fold enrichment (6-mer frequency, TF over GST control)	1.07 fold enrichment (6-mer frequency, TF over GST control)	1.06 fold enrichment (6-mer frequency, TF over GST control)
CCTTTT	1.49 fold enrichment (6-mer frequency, TF over GST control)	1.46 fold enrichment (6-mer frequency, TF over GST control)	1.46 fold enrichment (6-mer frequency, TF over GST control)	1.56 fold enrichment (6-mer frequency, TF over GST control)	1.52 fold enrichment (6-mer frequency, TF over GST control)	1.49 fold enrichment (6-mer frequency, TF over GST control)	2.05 fold enrichment (6-mer frequency, TF over GST control)	1.67 fold enrichment (6-mer frequency, TF over GST control)	1.64 fold enrichment (6-mer frequency, TF over GST control)
AATTAA	1.26 fold enrichment (6-mer frequency, TF over GST control)	1.2 fold enrichment (6-mer frequency, TF over GST control)	1.22 fold enrichment (6-mer frequency, TF over GST control)	1.26 fold enrichment (6-mer frequency, TF over GST control)	1.27 fold enrichment (6-mer frequency, TF over GST control)	1.22 fold enrichment (6-mer frequency, TF over GST control)	1.26 fold enrichment (6-mer frequency, TF over GST control)	1.21 fold enrichment (6-mer frequency, TF over GST control)	1.31 fold enrichment (6-mer frequency, TF over GST control)
